PubChem BioAssay AID488896 (Broad Institute, 2010)
In all, about 320,000 compounds went through this assay and about 3,100 (0.97%) were called active.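 How the source made its calls: active means mean replicate inhibition of at least 70% and a set share of replicates each scoring 70 or more; inconclusive means meets just one of the two criteria; inactive means fails both criteria.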 The sample as a whole holds a higher share of actives than the screen did.

Target: Scavenger receptor class B member 1 (Mus musculus) (UniProt Q61009)
Sequence (Q61009 whole entry, looked up): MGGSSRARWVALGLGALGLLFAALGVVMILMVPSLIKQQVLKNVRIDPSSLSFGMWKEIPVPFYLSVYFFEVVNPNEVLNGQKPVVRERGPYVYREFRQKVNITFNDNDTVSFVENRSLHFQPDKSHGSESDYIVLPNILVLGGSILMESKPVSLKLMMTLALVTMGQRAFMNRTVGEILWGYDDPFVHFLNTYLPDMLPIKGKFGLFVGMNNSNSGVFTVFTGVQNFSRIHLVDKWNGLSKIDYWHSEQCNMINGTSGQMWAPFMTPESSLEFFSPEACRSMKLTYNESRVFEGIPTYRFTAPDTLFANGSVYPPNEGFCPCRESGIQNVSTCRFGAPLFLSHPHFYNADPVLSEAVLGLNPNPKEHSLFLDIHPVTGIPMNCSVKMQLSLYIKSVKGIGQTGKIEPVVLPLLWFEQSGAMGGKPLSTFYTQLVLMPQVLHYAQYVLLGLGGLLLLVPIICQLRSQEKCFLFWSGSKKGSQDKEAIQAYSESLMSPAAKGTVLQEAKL
Test: inhibitors of SR-BI mediated HDL lipid uptake, primary screen, ldlA[mSR-BI] cells, fluorescence, single point (AID 488896);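 further: 0% = median of neutral control wells and 100% = median of positive control wells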
Details: ldlA[mSR-BI] CHO cells, DiI-HDL uptake fluorescence, 3 h; at 12.5 µM; hits give high values

| Compound | inhibition |
| --- | --- |
| CCn1c2ccccc2c2cc(NC(=O)COC(=O)c3ccccc3Br)ccc21 | -7.34% (inactive) |
| CCc1ccc(C(=O)C(C)OC(=O)CN2C(=O)NC3(CCCC3)C2=O)cc1 (configuration not stated) | -13.5% (inactive) |
| CC1=NN(C(=O)c2ccc(Br)cc2)C(O)(c2ccccc2)C1 (configuration not stated) | 88.2% (active) |
| CCOc1ccc(NC(=O)c2ccc(NC(=O)CN3C(=O)C(=O)N(CC(C)C)C3=O)cc2)cc1 | 75.7% (active) |
| COc1ccc2sc(-c3ccc(N(C)C)cc3)c(C#CCO)c2c1 | 99.4% (active) |
| O=C(Nc1ccccc1)Oc1cccc2cccnc12 | -13.2% (inactive) |
| Cc1ccccc1N/N=C/c1ccc(N2CCOCC2)cc1 | 15.9% (inactive) |
| Cc1c(Cl)c([N+](=O)[O-])nn1CCCC(=O)Nc1cc(Cl)ccc1Cl | -14.8% (inactive) |
| CN(C(=O)c1cccc(NC(=O)Cc2ccc(NC(=O)C3CCCN(C(=O)C4CCCC4)C3)cc2)c1)C1CCC1 (configuration not stated) | 86.9% (active) |
| CCN(CC)S(=O)(=O)c1cccc(NC(=O)c2ccc(S(=O)(=O)N3CCCC3)cc2)c1 | 41.2% (inactive) |
| COc1cc(OC)c(C(=O)Nc2ccccc2-c2ccccc2)cc1OC | 20.8% (inactive) |
| COc1ccc(-c2c(C)cc3oc(=O)cc(-c4ccccc4)c3c2C)cc1C=O | 75.1% (active) |
| CCOc1ccc(-n2c(O)c(/C=N/Nc3nc(C)cc(C)n3)c3ccccc3c2=O)cc1 | 34.2% (inactive) |
| Cc1cc(C)cc(OCC(=O)NC(C)c2ccccc2)c1 (configuration not stated) | -23.6% (inactive) |
| CN1CCN(c2ccc(S(=O)(=O)Nc3ccccc3)cc2[N+](=O)[O-])CC1 | -5.63% (inactive) |
| CCOc1ccc(-n2c(SCC(=O)Nc3cc(C(=O)O)ccc3Cl)nc3ccccc3c2=O)cc1 | -14% (inactive) |
| CN(C)c1ccc(Nc2c3c4c(cccc4n(C)c2=O)C(=O)c2ccccc2-3)cc1 | 99.9% (active) |
| O=C(Nc1ccn(CCCNCc2ccc3[nH]ccc3c2)c(=O)n1)OCc1ccccc1 | 14.3% (inactive) |
| CCOc1ccccc1NC(=O)Nc1cc(OC)ccc1OC | 76.1% (active) |
| COC(=O)c1nc2n(n1)C(c1ccc([N+](=O)[O-])cc1)C(C(=O)Nc1ccc(Cl)cc1)=C(C)N2 (configuration not stated) | -8.37% (inactive) |
| O=C(Cc1ccc(Cl)cc1)c1ccccc1 | 1.95% (inactive) |
| S=C(Nc1ccccc1)Nc1ccc2ccccc2c1 | 9.12% (inactive) |
| Cc1ccc(C)c(NC(=O)CN(C)C(=O)COc2ccc3ccccc3c2)c1 | 2.83% (inactive) |

| Compound | inhibition |
| --- | --- |
| CC(=O)Nc1ccc(-c2csc(NC=C3C(=O)OC(C)(C)OC3=O)n2)cc1 | 4.07% (inactive) |
| OCC(O)C1OCOC(C(O)CO)C1O (configuration not stated) | -38.2% (inactive) |
| Cc1cc2c(cc1C)NC1(C[C@H]3CCC(=O)N4CC[C@@H](C1)[C@@H]34)C(=NC(C)(C)CC(C)(C)C)N2 (some centres not stated) | -27.8% (inactive) |
| COc1ccc(C(=O)N(C)Cc2ccc(OC)c(OC)c2OC)cc1S(=O)(=O)N1CCOCC1 | -8.86% (inactive) |
| COc1ccc(Cn2cc(CN3CCS(=O)(=O)N(Cc4ccc(-c5cccc(Cl)c5)cc4)C(C)C3=O)nn2)cc1 (configuration not stated) | 34.7% (inactive) |
| COc1ccc(/C=C/C(=O)OCC(=O)N2CCN(S(=O)(=O)c3ccc(C)cc3C)CC2)cc1OC | 71.9% (active) |
| O=C(CCC(=O)N1CCN(S(=O)(=O)c2ccc(Cl)cc2)CC1)NCc1cccc(C(F)(F)F)c1 | -6.5% (inactive) |
| Cn1nc(-c2ccc(Cl)cc2)c2cc(C(=O)NCc3ccco3)sc21 | 90.1% (active) |
| COCCN(C(=O)C(C)N1C(=O)c2ccccc2C1=O)c1c(N)n(CC(C)C)c(=O)[nH]c1=O (configuration not stated) | -16.4% (inactive) |
| CN1CCC(N(C)C(=O)c2ccc(Cl)c(S(=O)(=O)Nc3ccc(Cl)cc3)c2)CC1 | -12% (inactive) |
| COc1ccc2nc(N3C(=O)C(O)=C(C(=O)c4ccco4)C3c3ccco3)sc2c1 (configuration not stated) | -2.11% (inactive) |
| O=S(=O)(Cc1ccc(Cl)cc1Cl)c1ccc(Cl)cc1 | 15.8% (inactive) |
| CS(=O)(=O)c1ccc2nc(NC(=O)c3ccc(Cl)nc3)sc2c1 | 32.9% (inactive) |
| COc1ccc(CNCCCn2cnc3c(OCc4ccccc4)ncnc32)cc1 | -7.17% (inactive) |
| O=C1C2C3C=CC(C3)C2C(=O)N1c1ncc([N+](=O)[O-])s1 (configuration not stated) | -8.82% (inactive) |
| CCOc1ccc(N/C=C/C(=O)c2ccccc2)cc1 | -1.21% (inactive) |
| COc1ccc(Br)cc1/C=N/NC(=O)c1cccc(S(=O)(=O)N2CCOCC2)c1 | 81.8% (active) |
| O=C1/C(=C\c2ccc(O)cc2)CCC1CNc1ccc(Cl)cc1 (configuration not stated) | 18.3% (inactive) |
| CC(=O)c1ccc(NC(=O)C(C)OC(=O)c2ccc(NS(=O)(=O)c3ccc4[nH]c(=O)[nH]c4c3)cc2)cc1 (configuration not stated) | 18.7% (inactive) |
| CC(C)=C(NC(=O)c1ccccc1)C(=O)N/N=C(\C)c1ccccc1O | -7.68% (inactive) |
| Cc1cccc(C=CC(=O)c2ccc(Cl)cc2)c1 | 0.714% (inactive) |
| O=C(O)C(c1cccs1)C1(O)CCCCC1 (configuration not stated) | -15.2% (inactive) |
| O=C(Nc1c[nH]c(=O)[nH]c1=O)OCc1ccccc1 | -8.08% (inactive) |

| Compound | inhibition |
| --- | --- |
| COc1cccc(/C=C2\Sc3ccc(C(=O)NCC4CCCO4)cc3N(C)C2=O)c1 (configuration not stated) | 76.6% (active) |
| COc1ccc(/C=C/C2=CC(C)(C)NC(=S)N2)c(OC)c1 | 78.2% (active) |
| COc1cccc(C(=O)Nc2nc3ccc(S(C)(=O)=O)cc3s2)c1 | 70.8% (active) |
| c1ccc(CCc2ccccn2)cc1 | -7.77% (inactive) |
| Cc1cn(C2CC(O)C(CO)O2)c(=O)n(CCCc2ccccc2)c1=O (configuration not stated) | 2.76% (inactive) |
| COc1cc(/C=C/C2=CC(C)(C)NC(=S)N2)cc(OC)c1OC | 26.3% (inactive) |
| Cc1ccc(S(=O)(=O)N2CCN(C(=O)COC(=O)c3c(C)cc(C)cc3C)CC2)c(C)c1 | 20.4% (inactive) |
| CCOc1ccc(-n2c(O)c(/C=N/c3ccnn3Cc3ccncc3)c3ccccc3c2=O)cc1 | -0.942% (inactive) |
| Cc1ccc(C)c(N2CCN(C(=O)Cn3ncn4cccc4c3=O)CC2)c1 | 10.1% (inactive) |
| O=C(c1cc(-c2ccc(Cl)s2)nc2ccccc12)N1CCOCC1 | 19.5% (inactive) |
| CCOC(=O)c1ccc(NC(=S)N2CCCC2)cc1 | -10.4% (inactive) |
| CCOc1ccc(C(C)=O)cc1COC(=O)CN1C(=O)NC2(CCCC2)C1=O | 28.5% (inactive) |
| Cc1ccc(NC(=O)c2ccc(Cl)nc2)cc1S(=O)(=O)N1CCOCC1 | 74.1% (active) |
| C[C@]12CCC(=O)C=C1C=CC1C2CC[C@@]2(C)C1CC[C@@]21CCC(=O)O1 (some centres not stated) | -3.73% (inactive) |
| CC(C)CC(=O)N1CCN(Cc2cccc(Cl)c2)CC1 | -7.62% (inactive) |
| CC(C)(C)OC(=O)NNc1c2ccccc2nc2ccccc12 | 23.2% (inactive) |
| CCC(=O)c1ccc(OC(=O)/C=C/c2cc(OC)c(OC)c(OC)c2)cc1 | 48.6% (inactive) |
| CCOc1ccc(-c2nnn(CC(=O)N3CCN(c4ccc(F)cc4)CC3)n2)cc1OCC | 48.2% (inactive) |
| O=[N+]([O-])c1cc2ccccc2nc1-c1ccccc1 | -10.5% (inactive) |
| NC1=NOC(=O)C1C1CCCCC1 (configuration not stated) | -14.7% (inactive) |
| CCc1ccnc(NC(=O)Nc2ccc(OCc3ccccc3)cc2)c1 | 81.9% (active) |
| CCOc1cc(C(=O)N(Cc2ccccc2)c2ccc(C)cc2)ccc1OCC(=O)N1CCOCC1 | 5.71% (inactive) |
| CCCCN1CC(CO)Oc2cccc(F)c2S1(=O)=O (configuration not stated) | -10.7% (inactive) |

| Compound | inhibition |
| --- | --- |
| C(=N\N1CCN(c2ccccn2)CC1)/C1=C(N2CCOCC2)C(=C/c2ccccc2)/CC1 | 95.8% (active) |
| O=C(Nc1cccc(Br)c1)C1CC(=O)N(C2CCCC2)C1 (configuration not stated) | -9.43% (inactive) |
| OCCN1CCN(c2nnc(-c3ccccc3)c3ccccc23)CC1 | 3.57% (inactive) |
| CC(C)Cc1nnc(N)s1 | -10.1% (inactive) |
| Cc1cccc(NC(=O)c2sc3nc(N4CCOCC4)c4c(c3c2N)CCCC4)c1 | 68% (inactive) |
| CCN(CC(=O)Nc1c(F)cccc1F)C(=O)Cc1cccs1 | 9.34% (inactive) |
| CCOc1cc(N2CCOCC2)c(OCC)cc1NC(=O)c1ccc(C)s1 | 37% (inactive) |
| O=C(Nc1ccc(N2CCOCC2)cc1)c1cccc(S(=O)(=O)N2CCOCC2)c1 | 65.7% (inactive) |
| O=C(COc1ccc(/C=N/NC(=O)c2ccc(O)cc2)cc1)Nc1ccc([N+](=O)[O-])cc1 | 24.6% (inactive) |
| CN(CCc1ccccc1)C(=O)c1cccc(NC(=O)Cc2cccc(NC(=O)C3CCCN(C(=O)CCc4ccccc4)C3)c2)c1 (configuration not stated) | 78.5% (active) |
| CCOC(=O)C1(O)CC(C)=NN1C(=O)c1cccc(Br)c1 (configuration not stated) | 5.6% (inactive) |
| O=C1NCC(Nc2ccccc2)C(=O)N1 (configuration not stated) | -24.4% (inactive) |
| Cc1cc(C(=O)CSc2nc(N)cc(=O)[nH]2)c(C)n1Cc1ccco1 | -21.5% (inactive) |
| COc1ccc(C(=O)Nc2ccc(N3CCC(C)CC3)cc2)cc1Br | 94.5% (active) |
| COc1ccc(C(CNC(=O)c2cccc(S(=O)(=O)Nc3ccccc3Cl)c2)N2CCOCC2)cc1 (configuration not stated) | 79.7% (active) |
| CC1=NN(C(=O)c2ccccc2Br)C(O)(c2cccnc2)C1 (configuration not stated) | -13.8% (inactive) |
| CC1=C(C)CC(C(=O)NNC(=O)c2ccccc2O)C(C(=O)O)C1 (configuration not stated) | 13.9% (inactive) |
| O=C(O)c1ccccc1C(=O)Nc1nc(-c2ccccc2)cs1 | -7.75% (inactive) |
| COc1ccc(-c2nn(-c3ccccc3)cc2/C=N/Nc2ccccn2)cc1OC | 50.1% (inactive) |
| O=C1/C(=C\c2ccc([N+](=O)[O-])cc2)CS(=O)(=O)C/C1=C/c1ccc([N+](=O)[O-])cc1 | 17.7% (inactive) |
| Cc1nc(-c2ccc(F)cc2)c(CC(=O)N(C)CC(=O)Nc2c(C)cccc2C)s1 | -10.6% (inactive) |
| O=C(N/N=C/c1ccc(OC(=O)c2ccccc2Cl)cc1)c1ccc(O)cc1 | 44.4% (inactive) |
| CCC(=O)Nc1ccccc1N1CCN(S(C)(=O)=O)CC1 | -20.6% (inactive) |
